Measurements published in PubChem BioAssay (NCI).
Compounds without any hit were thinned out: in the full panel of roughly 79,000, 15% have a hit. Values without a mark were called inactive. Calls of active or inactive are those of the source. No stated cut-off is given here; in the data, active means growth inhibition above about 70%; inactive means the rest.

Assays:
[1] = NCI Yeast Anticancer Drug Screen. Data for the rad52 strain (AID 147);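 further: 0% = growth of vehicle-treated control cultures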; conditions: S. cerevisiae rad52 mutant growth inhibition, stronger effect = higher value
Summary of the method: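 Read-out: growth inhibition versus vehicle-treated controls. Cells were a DNA repair-deficient yeast strain treated with compounds.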

[2] = NCI Yeast Anticancer Drug Screen. Data for the wt1 strain (AID 149);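 further: 0% = growth of vehicle-treated wt1 cultures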; conditions: S. cerevisiae wt1 strain (SPY 50644) growth inhibition, stronger effect = higher value
Summary of the method: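 Vehicle-normalised growth inhibition; strain wt1; compound exposure.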

[3] = NCI Yeast Anticancer Drug Screen. Data for the rad50EPP+ strain (AID 151);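 further: 0% = growth of vehicle-treated control cultures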; conditions: S. cerevisiae rad50 mutant strain, stronger effect = higher value
Summary of the method: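 Growth inhibition read against vehicle controls in rad50EPP+ yeast, a strain altered in DNA damage repair, after compound exposure.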

[4] = NCI Yeast Anticancer Drug Screen. Data for the mgt1 strain (AID 153); conditions: S. cerevisiae mgt1 mutant growth inhibition, stronger effect = higher value
Summary of the method: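 mgt1 yeast grown with test compound; read-out is growth inhibition versus vehicle-treated cultures.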

[5] = NCI Yeast Anticancer Drug Screen. Data for the rad50 strain (AID 155);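 further: 0% = growth of vehicle-only cultures of the same strain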; conditions: S. cerevisiae rad50 strain growth inhibition, stronger effect = higher value
Summary of the method: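 A DNA repair-deficient yeast mutant serves as the test organism; compound-induced growth inhibition is calculated against vehicle-treated cells.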

[6] = NCI Yeast Anticancer Drug Screen. Data for the mec2-1 strain (AID 157); conditions: S. cerevisiae mec2-1 strain, stronger effect = higher value
Summary of the method: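 Yeast mec2-1 mutant treated with compound. Readout: growth inhibition vs vehicle controls.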

[7] = NCI Yeast Anticancer Drug Screen. Data for the rad14 strain (AID 159);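 further: 0% = growth of vehicle-treated control cultures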; conditions: S. cerevisiae rad14 strain growth inhibition, stronger effect = higher value
Summary of the method: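 Vehicle-treated cultures served as the baseline for growth inhibition of a DNA repair-mutant yeast strain exposed to each compound.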

[8] = NCI Yeast Anticancer Drug Screen. Data for the sgs1 mgt1 strain (AID 161);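 further: 0% = growth of cultures given vehicle only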; conditions: S. cerevisiae sgs1 mgt1 strain, stronger effect = higher value
Summary of the method: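 Mutant yeast exposed to compound; growth scored against vehicle-only wells.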

[9] = NCI Yeast Anticancer Drug Screen. Data for the CLN2oe strain (AID 163);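 further: 0% = growth of vehicle-only control cultures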; conditions: S. cerevisiae CLN2oe strain, stronger effect = higher value
Summary of the method: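 Read-out: yeast growth inhibition, expressed relative to vehicle-only controls. The strain bears an engineered cell-cycle alteration.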

[10] = NCI Yeast Anticancer Drug Screen. Data for the cln2 rad14 strain (AID 165);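 further: 0% = growth equal to vehicle treated cultures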; conditions: S. cerevisiae cln2 rad14 strain, stronger effect = higher value
Summary of the method: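 cln2 rad14 yeast strain; compound exposure; growth inhibition read vs vehicle controls.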

[11] = NCI Yeast Anticancer Drug Screen. Data for the bub3 strain (AID 167); conditions: S. cerevisiae bub3 mutant strain, stronger effect = higher value
Summary of the method: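 Inhibition values come from growth of compound-treated mutant yeast normalised to vehicle-treated controls.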

[12] = NCI Yeast Anticancer Drug Screen. Data for the wt2 strain (AID 169);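 further: 0% = growth of vehicle-treated yeast cultures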; conditions: S. cerevisiae wt2 strain growth inhibition, stronger effect = higher value
Summary of the method: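 Read-out: growth inhibition versus vehicle-treated control cultures after compound exposure of the yeast strain.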

[13] = NCI Yeast Anticancer Drug Screen. Data for the mlh1 strain (AID 171);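 further: 0% = growth of vehicle-treated control cultures of the same strain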; conditions: S. cerevisiae mlh1 strain growth inhibition, stronger effect = higher value
Summary of the method: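 Read-out: growth inhibition versus vehicle controls. Strain: engineered yeast with a defined DNA repair or cell cycle defect, compound-treated.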

[14] = NCI Yeast Anticancer Drug Screen. Data for the sgs1 strain (AID 173);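 further: 0% = growth of vehicle-only control cultures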; conditions: S. cerevisiae sgs1 mutant, stronger effect = higher value
Summary of the method: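 Read-out: yeast growth inhibition relative to vehicle controls, following compound exposure of a strain with a defined DNA repair/cell cycle alteration.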

[15] = NCI Yeast Anticancer Drug Screen. Data for the mlh1 rad18 strain (AID 175); conditions: S. cerevisiae mlh1 rad18 strain growth inhibition, stronger effect = higher value
Summary of the method: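 Yeast w/ defined DNA-repair lesions; compound exposure; growth vs vehicle controls → % inhibition.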

[16] = NCI Yeast Anticancer Drug Screen. Data for the rad18 strain (AID 177); conditions: S. cerevisiae rad18 mutant growth inhibition, stronger effect = higher value
Summary of the method: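 Readout: growth inhibition vs vehicle controls. Cells: genetically altered yeast strain, DNA repair defect.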

[17] = at 5.0 µM (retest, dose inferred, filed as 0.5)
[18] = at 50.0 µM (retest, dose inferred, filed as 5.0)

## COc1ccc(C/C=N/Nc2ccc([N+](=O)[O-])cc2)cc1OC
[1]; at 1.2 µM
  growth inhibition: 8%
[1]; at 3.7 µM
  growth inhibition: 12%
[1]; at 11.0 µM
  growth inhibition: 18%
[1]; at 33.0 µM
  growth inhibition: 39%
[1]; at 100.0 µM
  growth inhibition: 42%
[2]; at 1.2 µM
  growth inhibition: 4%
[2]; at 3.7 µM
  growth inhibition: 2%
[2]; at 11.0 µM
  growth inhibition: 5%
[2]; at 33.0 µM
  growth inhibition: -1%
[2]; at 100.0 µM
  growth inhibition: 2%
[3]; at 1.2 µM
  growth inhibition: 15%
[3]; at 3.7 µM
  growth inhibition: 29%
[3]; at 11.0 µM
  growth inhibition: 33%
[3]; at 33.0 µM
  growth inhibition: 35%
[3]; at 100.0 µM
  growth inhibition: 51%
[4]; at 1.2 µM
  growth inhibition: 2%
[4]; at 3.7 µM
  growth inhibition: 12%
[4]; at 11.0 µM
  growth inhibition: 9%
[4]; at 33.0 µM
  growth inhibition: 4%
[4]; at 100.0 µM
  growth inhibition: 23%
[5]; at 1.2 µM
  growth inhibition: 27%
[5]; at 3.7 µM
  growth inhibition: 36%
[5]; [17]
  growth inhibition: 9%
[5]; at 11.0 µM
  growth inhibition: 28%
[5]; at 33.0 µM
  growth inhibition: 56%
[5]; [18]
  growth inhibition: 97% (active)
[5]; at 50.0 µM
  growth inhibition: 98.1% (active)
[5]; at 100.0 µM
  growth inhibition: 66%
[6]; at 1.2 µM
  growth inhibition: 1%
[6]; at 3.7 µM
  growth inhibition: 3%
[6]; [17]
  growth inhibition: 16%
[6]; at 11.0 µM
  growth inhibition: 4%
[6]; at 33.0 µM
  growth inhibition: 1%
[6]; [18]
  growth inhibition: 98% (active)
[6]; at 50.0 µM
  growth inhibition: 97.3% (active)
[6]; at 100.0 µM
  growth inhibition: 6%
[7]; at 1.2 µM
  growth inhibition: 3%
[7]; at 3.7 µM
  growth inhibition: 12%
[7]; at 11.0 µM
  growth inhibition: 23%
[7]; at 33.0 µM
  growth inhibition: 25%
[7]; at 100.0 µM
  growth inhibition: 30%
[8]; [17]
  growth inhibition: 9%
[8]; [18]
  growth inhibition: 97% (active)
[8]; at 50.0 µM
  growth inhibition: 97.5% (active)
[9]; at 1.2 µM
  growth inhibition: 8%
[9]; at 3.7 µM
  growth inhibition: 6%
[9]; at 11.0 µM
  growth inhibition: 12%
[9]; at 33.0 µM
  growth inhibition: 1%
[9]; at 100.0 µM
  growth inhibition: 20%
[10]; [17]
  growth inhibition: -3%
[10]; [18]
  growth inhibition: 89% (active)
[10]; at 50.0 µM
  growth inhibition: 54.4%
[11]; at 1.2 µM
  growth inhibition: 3%
[11]; at 3.7 µM
  growth inhibition: 2%
[11]; [17]
  growth inhibition: 12%
[11]; at 11.0 µM
  growth inhibition: 8%
[11]; at 33.0 µM
  growth inhibition: 13%
[11]; [18]
  growth inhibition: 97% (active)
[11]; at 50.0 µM
  growth inhibition: 98.2% (active)
[11]; at 100.0 µM
  growth inhibition: 23%
[12]; at 1.2 µM
  growth inhibition: -2%
[12]; at 3.7 µM
  growth inhibition: -1%
[12]; at 11.0 µM
  growth inhibition: 5%
[12]; at 33.0 µM
  growth inhibition: 5%
[12]; at 100.0 µM
  growth inhibition: -3%
[13]; at 1.2 µM
  growth inhibition: -1%
[13]; at 3.7 µM
  growth inhibition: 6%
[13]; at 11.0 µM
  growth inhibition: 9%
[13]; at 33.0 µM
  growth inhibition: 11%
[13]; at 100.0 µM
  growth inhibition: 31%
[14]; at 1.2 µM
  growth inhibition: -17%
[14]; at 3.7 µM
  growth inhibition: -24%
[14]; at 11.0 µM
  growth inhibition: -8%
[14]; at 33.0 µM
  growth inhibition: 48%
[14]; at 100.0 µM
  growth inhibition: 73% (active)
[15]; [17]
  growth inhibition: 7%
[15]; [18]
  growth inhibition: 98% (active)
[15]; at 50.0 µM
  growth inhibition: 97.8% (active)
[16]; at 1.2 µM
  growth inhibition: 15%
[16]; at 3.7 µM
  growth inhibition: 43%
[16]; at 11.0 µM
  growth inhibition: 26%
[16]; at 33.0 µM
  growth inhibition: 20%
[16]; at 100.0 µM
  growth inhibition: 56%

## COc1cccc(/C=N/C(/N=C/c2cccc(OC)c2O)c2cccc(OC)c2O)c1O
[1]; at 1.2 µM
  growth inhibition: 1%
[1]; at 3.7 µM
  growth inhibition: 5%
[1]; at 11.0 µM
  growth inhibition: 23%
[1]; at 33.0 µM
  growth inhibition: 67%
[1]; at 100.0 µM
  growth inhibition: 97% (active)
[2]; at 1.2 µM
  growth inhibition: -1%
[2]; at 3.7 µM
  growth inhibition: 1%
[2]; at 11.0 µM
  growth inhibition: 7%
[2]; at 33.0 µM
  growth inhibition: 26%
[2]; at 100.0 µM
  growth inhibition: 91% (active)
[3]; at 1.2 µM
  growth inhibition: 2%
[3]; at 3.7 µM
  growth inhibition: 15%
[3]; at 11.0 µM
  growth inhibition: 61%
[3]; at 33.0 µM
  growth inhibition: 93% (active)
[3]; at 100.0 µM
  growth inhibition: 98% (active)
[4]; at 1.2 µM
  growth inhibition: -1%
[4]; at 3.7 µM
  growth inhibition: -2%
[4]; at 11.0 µM
  growth inhibition: 5%
[4]; at 33.0 µM
  growth inhibition: 36%
[4]; at 100.0 µM
  growth inhibition: 98% (active)
[5]; at 1.2 µM
  growth inhibition: 4%
[5]; at 3.7 µM
  growth inhibition: -28%
[5]; [17]
  growth inhibition: 19%
[5]; at 11.0 µM
  growth inhibition: 52%
[5]; at 33.0 µM
  growth inhibition: 87% (active)
[5]; [18]
  growth inhibition: 79% (active)
[5]; at 50.0 µM
  growth inhibition: 89.5% (active)
[5]; at 100.0 µM
  growth inhibition: 97% (active)
[6]; at 1.2 µM
  growth inhibition: -1%
[6]; at 3.7 µM
  growth inhibition: 2%
[6]; [17]
  growth inhibition: -4%
[6]; at 11.0 µM
  growth inhibition: 8%
[6]; at 33.0 µM
  growth inhibition: 25%
[6]; [18]
  growth inhibition: 27%
[6]; at 50.0 µM
  growth inhibition: 87% (active)
[6]; at 100.0 µM
  growth inhibition: 96% (active)
[7]; at 1.2 µM
  growth inhibition: 1%
[7]; at 3.7 µM
  growth inhibition: 6%
[7]; at 11.0 µM
  growth inhibition: 19%
[7]; at 33.0 µM
  growth inhibition: 73% (active)
[7]; at 100.0 µM
  growth inhibition: 99% (active)
[8]; [17]
  growth inhibition: 4%
[8]; [18]
  growth inhibition: 71% (active)
[8]; at 50.0 µM
  growth inhibition: 86.7% (active)
[9]; at 1.2 µM
  growth inhibition: -2%
[9]; at 3.7 µM
  growth inhibition: 3%
[9]; at 11.0 µM
  growth inhibition: 8%
[9]; at 33.0 µM
  growth inhibition: 20%
[9]; at 100.0 µM
  growth inhibition: 54%
[10]; [17]
  growth inhibition: -1%
[10]; [18]
  growth inhibition: 34%
[10]; at 50.0 µM
  growth inhibition: 45%
[11]; at 1.2 µM
  growth inhibition: -2%
[11]; at 3.7 µM
  growth inhibition: -1%
[11]; [17]
  growth inhibition: -5%
[11]; at 11.0 µM
  growth inhibition: 1%
[11]; at 33.0 µM
  growth inhibition: 39%
[11]; [18]
  growth inhibition: 43%
[11]; at 50.0 µM
  growth inhibition: 67%
[11]; at 100.0 µM
  growth inhibition: 98% (active)
[12]; at 1.2 µM
  growth inhibition: 0%
[12]; at 3.7 µM
  growth inhibition: 7%
[12]; at 11.0 µM
  growth inhibition: 4%
[12]; at 33.0 µM
  growth inhibition: 24%
[12]; at 100.0 µM
  growth inhibition: 93% (active)
[13]; at 1.2 µM
  growth inhibition: 0%
[13]; at 3.7 µM
  growth inhibition: 2%
[13]; at 11.0 µM
  growth inhibition: 7%
[13]; at 33.0 µM
  growth inhibition: 33%
[13]; at 100.0 µM
  growth inhibition: 97% (active)
[14]; at 1.2 µM
  growth inhibition: -1%
[14]; at 3.7 µM
  growth inhibition: 3%
[14]; at 11.0 µM
  growth inhibition: 19%
[14]; at 33.0 µM
  growth inhibition: 67%
[14]; at 100.0 µM
  growth inhibition: 98% (active)
[15]; [17]
  growth inhibition: 4%
[15]; [18]
  growth inhibition: 65%
[15]; at 50.0 µM
  growth inhibition: 94.8% (active)
[16]; at 1.2 µM
  growth inhibition: -1%
[16]; at 3.7 µM
  growth inhibition: 9%
[16]; at 11.0 µM
  growth inhibition: 21%
[16]; at 33.0 µM
  growth inhibition: 68%
[16]; at 100.0 µM
  growth inhibition: 98% (active)
